Source: PubChem BioAssay (NCATS)
Records with an inconclusive call do not appear. A call without a number means that no potency is given here. Calls of active or inactive are those of the source. Calls come from the whole dose curve; as a rule, active = well fitted inhibition curve with a large enough effect; inconclusive = small, poorly fitted or top-dose-only effect; inactive = flat fitted curve, though single readings scatter.

The compounds below were run on WaGa (assay: qHTS assay to identify novel small-molecules to repurpose for Merkel cell carcinoma treatment (AID 1296009; note: nearly all actives have a fitted effect of over 60% in size)). Conditions: MCC and control cell lines, CellTiter-Glo viability, 72 h; series mostly up to 46 µM.
How it was run: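 Cells exposed to NPC (8-point) and MIPE (11-point) compound dilutions for 72 hr at 37 degree celsius; viability read by CellTiter-Glo luminescence, normalized to no-cell and DMSO in-plate controls.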
Potency is the fitted concentration of half-maximal effect.

**Q.** With `COC(=O)[C@@H](N)CCCN=C(N)N[N+](=O)[O-]` as the compound, how does the Potency read?
**A.** inactive

**Q.** With `C[C@](O)(COc1ccc(C#N)cc1)C(=O)Nc1ccc(C#N)c(C(F)(F)F)c1` as the compound, how does the Potency read?
**A.** inactive

**Q.** For `CN(C)[C@@H]1C(=O)C(C(N)=O)=C(O)[C@@]2(O)C(=O)C3=C(O)c4c(O)cccc4[C@@](C)(O)[C@H]3[C@H](O)[C@@H]12`, which Potency is on record?
**A.** inactive

**Q.** `C[C@H]([C@H](O)CCC(C)(C)O)[C@H]1CC[C@@]2(O)C3=CC(=O)[C@@H]4C[C@@H](O)[C@@H](O)C[C@]4(C)[C@@H]3CC[C@]12C` was tested. Which Potency did it give?
**A.** inactive

**Q.** `O=S(=O)(CC1CS1)c1ccc(Oc2ccccc2)cc1` (stereo unspecified) was tested. Which Potency did it give?
**A.** 20900 nM (active)

**Q.** For `CC(C)(C)[C@]1(O)C[C@@H]2OC(=O)C[C@@]23C(=O)O[C@@H]2OC(=O)[C@H](O)C213` (stereo partly specified), which Potency is on record?
**A.** inactive

**Q.** `COc1ccc(C(=O)c2c(C)n(CCN3CCOCC3)c3cc(I)ccc23)cc1` was tested. Which Potency did it give?
**A.** inactive

**Q.** With `CCOC(=O)c1c(C(C#N)=CN)c2ccc(Cl)c(Cl)c2n1C` as the compound, how does the Potency read?
**A.** inactive

**Q.** With `C[C@]12CC[C@H]3[C@@H](CCC4=CC(=O)CC[C@@]43C)[C@H]1CC[C@H]2OC(=O)CCC1CCCC1` as the compound, how does the Potency read?
**A.** inactive

**Q.** How did the Potency turn out when `C=CCON=C(C[C@H]1O[C@@H]2O[C@]3(C)CC[C@@H]4[C@H](C)CC[C@@H]([C@H]1C)[C@@]24OO3)[C@H]1O[C@@H]2O[C@]3(C)CC[C@H]4[C@H](C)CC[C@@H]([C@@H]1C)[C@@]24OO3` was run?
**A.** 1050 nM (active)

**Q.** How did the Potency turn out when `NC1CC1c1ccccc1` (stereo unspecified) was run?
**A.** inactive

**Q.** Which Potency does the source give for `COc1cccc2c1[C@]13CCN(CC4CC4)[C@H](C2)[C@]1(OC)CCC(=O)C3` here?
**A.** inactive

**Q.** Which Potency does the source give for `C[C@@H]1O[C@@H](O[C@@H]2C=C3CC[C@@H]4[C@@H](CC[C@]5(C)[C@H](c6ccc(=O)oc6)CC[C@@]45O)[C@@]3(C)CC2)[C@H](O)[C@H](O)[C@H]1O` here?
**A.** 41.8 nM (active)

**Q.** With `CC(=Cc1csc(C)n1)[C@@H]1C[C@H]2O[C@@H]2CCC[C@H](C)[C@@H](O)[C@@H](C)C(=O)C(C)(C)[C@@H](O)CC(=O)O1` as the compound, how does the Potency read?
**A.** inactive

**Q.** With `CC1=NN=C(c2ccc(N)cc2)c2cc3c(cc2C1)OCO3` as the compound, how does the Potency read?
**A.** inactive

**Q.** With `COC[C@H]1OC(=O)c2coc3c2[C@@]1(C)C1=C(C3=O)[C@@H]2CC[C@H](O)[C@@]2(C)C[C@@H]1OC(C)=O` as the compound, how does the Potency read?
**A.** 10500 nM (active)

**Q.** For `C#C[C@]1(O)C=C[C@@H]2[C@@H]3CCC4=CC(=O)CC[C@@H]4[C@H]3CC[C@@]21CC`, which Potency is on record?
**A.** inactive

**Q.** With `O=C1CCC[C@@H]2[C@H]3CCCN4CCC[C@@H](CN12)[C@@H]34` as the compound, how does the Potency read?
**A.** inactive

**Q.** For `C[C@]12CCC(=O)C(O)=C1CC[C@@H]1[C@H]3CCC(=O)[C@@]3(C)CC[C@@H]12`, which Potency is on record?
**A.** inactive

**Q.** `c1ccc2c(CN3CCNCC3)cccc2c1` was tested. Which Potency did it give?
**A.** inactive

**Q.** Which Potency does the source give for `COCC1(CO)C(=O)C2CCN1CC2` (stereo unspecified) here?
**A.** 1320 nM (active)

**Q.** How did the Potency turn out when `CCCC[N+]1(C)[C@H]2CC(OC(=O)[C@H](CO)c3ccccc3)C[C@H]1[C@H]1O[C@H]12` (stereo partly specified) was run?
**A.** inactive

**Q.** Which Potency does the source give for `Cc1c(N)nc([C@H](CC(N)=O)NC[C@@H](N)C(N)=O)nc1C(=O)N[C@H](C(=O)N[C@@H](C)[C@H](O)[C@@H](C)C(=O)N[C@@H](C(=O)NCCc1nc(-c2nc(C(=O)NCCC[S+](C)C)cs2)cs1)[C@@H](C)O)C(O[C@H]1O[C@H](CO)[C@H](O)[C@@H](O)[C@@H]1O[C@H]1O[C@H](CO)[C@@H](O)[C@H](OC(N)=O)[C@H]1O)c1cnc[nH]1` (stereo partly specified) here?
**A.** 3720 nM (active)

**Q.** `C[C@]12CC[C@@H]3[C@@H](CCC4=CC(=O)CC[C@@H]43)[C@@H]1CC[C@@H]2OC(=O)CCc1ccccc1` was tested. Which Potency did it give?
**A.** inactive

**Q.** Which Potency does the source give for `C1=C2CCCN[C@H]2[C@@H]2C[C@H]1[C@@H]1CCCCN1C2` here?
**A.** inactive

**Q.** Which Potency does the source give for `O=[N+]([O-])c1ncc[nH]1` here?
**A.** inactive

**Q.** `CO[C@H]1CCC(O[C@H]2C[C@H]([C@]3(C)CC[C@]4(C[C@H](O)[C@@H](C)[C@@H]([C@@H](C)C=C(C)C(=O)[C@H](C)C[C@H](C)C(=O)O)O4)O3)O[C@]3(O[C@@H]([C@H]4O[C@@](O)(CO)[C@H](C)C[C@H]4C)C[C@H]3C)[C@H]2C)O[C@H]1C` (stereo partly specified) was tested. Which Potency did it give?
**A.** 935 nM (active)

**Q.** With `COc1cc2cc(c1Cl)N(C)C(=O)C[C@H](OC(=O)C(C)C)[C@]1(C)O[C@H]1[C@H](C)[C@@H]1C[C@@](O)(NC(=O)O1)[C@H](OC)C=CC=C(C)C2` as the compound, how does the Potency read?
**A.** inactive

**Q.** How did the Potency turn out when `COc1ccc(CC2NCCc3cc(OC)c(OC)cc32)cc1OC` (stereo unspecified) was run?
**A.** inactive

**Q.** With `O=S(=O)(F)Cc1ccccc1` as the compound, how does the Potency read?
**A.** inactive

**Q.** For `C=C[C@@H]1CN2CCC1C[C@H]2[C@H](O)c1ccnc2ccccc12` (stereo partly specified), which Potency is on record?
**A.** inactive
